In the library only some 3.7% were active in any assay of this set; here they are far more common.
esBAF inh = Bmi1 luciferase reporter increase in mESCs, primary screen, esBAF inhibitor project, mouse ES cells, Bmi1 luciferase knock-in, single point; 24 h; 100% = twice the neutral-well signal; reporter increase, % at 12.5 µM; 350,000 compounds, 2% hits; in the data active = activation above about 40%; inconclusive = no clear call, values can overlap the other calls;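 also: 0% = median of the plate's neutral control wells and 100% = double that signal; a rise in the Bmi1 reporter signal indicates esBAF inhibition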
MLL AF4-AF9 inh = inhibitors of AF4 peptide binding to AF9, primary screen, biochemical, AlphaScreen, biotin-AF4 peptide, FLAG-AF9, single point; Protein AF-9 (Homo sapiens), P42568; 350,000 compounds, 0.47% hits; inhibition, % at 10 µM;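 active = every replicate reaching a set inhibition limit, whatever the replicate mean, cut at about 25% in these data; inconclusive = mean inhibition reaches that limit but some replicates miss it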;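 also: 0% = plate neutral control median and 100% = total signal loss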
Target sequence (P42568 whole entry, looked up): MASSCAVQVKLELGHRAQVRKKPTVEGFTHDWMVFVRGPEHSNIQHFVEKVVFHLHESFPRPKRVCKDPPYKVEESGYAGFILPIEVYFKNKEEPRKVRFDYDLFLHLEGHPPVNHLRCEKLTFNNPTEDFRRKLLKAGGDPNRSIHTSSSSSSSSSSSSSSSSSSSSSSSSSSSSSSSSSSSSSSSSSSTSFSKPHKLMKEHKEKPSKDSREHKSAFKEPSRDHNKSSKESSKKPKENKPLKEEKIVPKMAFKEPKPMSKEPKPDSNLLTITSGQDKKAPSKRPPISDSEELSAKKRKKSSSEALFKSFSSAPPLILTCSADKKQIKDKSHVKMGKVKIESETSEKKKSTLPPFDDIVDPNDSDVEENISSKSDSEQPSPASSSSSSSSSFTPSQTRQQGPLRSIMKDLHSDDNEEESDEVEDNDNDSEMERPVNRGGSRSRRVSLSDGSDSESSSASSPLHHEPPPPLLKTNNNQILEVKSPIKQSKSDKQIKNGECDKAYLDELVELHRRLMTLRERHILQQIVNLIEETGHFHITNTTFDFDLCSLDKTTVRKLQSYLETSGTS
Ecoli rRNA inh = reduced GFP signal of wild-type E. coli, primary screen, bacterial rRNA inhibitor project, GFP/RFP fluorescence, OD600, single point. E. coli WT GFP vs humanized-ribosome RFP mutants, 24 h; stronger effect = lower value; DMSO median 0, no signal -100. GFP signal change (wild-type ribosome), % (concentration not given with the values). 350,000 compounds, 1.6% hits. AID 720706, 2013;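 active = significant combined selectivity score with lowered wild-type GFP, culture density cut under 30%, mutant RFP and density less affected; inactive = any of these conditions unmet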
Wnt act = Wnt/beta-catenin pathway activators, primary screen, cell-based, plate reader, single point; Wnt/beta-catenin reporter cell assay, activator; activation, % at 9.35 µM; 300,000 compounds, 1.2% hits; AID 743398, 2014; in the data active = activation above about 30%, passing the limit was not always enough; inconclusive = no clear call, values can overlap the other calls;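 also: 0% = neutral control wells and 100% = positive control wells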
MITF TRPM1 HTS = activators of MITF-driven TRPM1 promoter reporter, primary screen, cell-based, SK-MEL-5, luciferase, single point; SK-MEL-5 TRPM1-promoter luciferase, 24 h; % of positive control, neutral wells = 0; AID 588334, 2011; 300,000 compounds, 0.75% hits; activation, % at 12.5 µM;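 active = mean activation of at least 80% with every replicate also reaching 80%; inconclusive = mean reaches 80% but some replicate falls short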;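 also: 0% = neutral control wells and 100% = parthenolide positive control wells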
Starred values were filed as active, the others as inactive; ? = inconclusive; . = no result given.

SMILES	esBAF inh	MLL AF4-AF9 inh	Ecoli rRNA inh	Wnt act	MITF TRPM1 HTS
CS(=O)(=O)N1CCCCN2[C@H](CO)[C@@H](c3ccc(C4=CCCC4)cc3)[C@H]2C1	.	28.3*	2.8	.	.
CCCC#Cc1ccc([C@H]2[C@H]3CN(S(=O)(=O)Cc4ccccc4)CCCCN3[C@H]2CO)cc1	2.9	7.1	0.2	.	.
CC(C)Cc1ccc(/C=C/C(=O)NC2CC2)cc1	49.2*	-0.2	9.5	53.6*	79.6
C/C=C/c1ccc([C@@H]2[C@@H](CO)N(C(C)=O)[C@H]2CN(C)C(=O)NC2CCCC2)cc1	-5.8	0.7	-3.8	.	.
Clc1ccc(SCc2cn3cccnc3n2)cc1	?	.	.	9.6	48.5
CCOC(=O)C1(Cc2ccccc2)CCCN(Cc2cnn(CC)c2)C1 (configuration not stated)	.	-2.3	7.0	0.4	.
COc1cc(C(=O)OCC(=O)Nc2cccc(S(=O)(=O)N3CCOCC3)c2)ccc1OCC(C)C	.	0.6	6.9	2.1	12.1
CN1C[C@H]2[C@@H](c3ccccc31)[C@H](CO)N2C(=O)c1ccccn1	0.2	-2.6	4.0	.	.
COCCCNC(=O)CSc1c2c(nc3ccc(Cl)cc13)CCCC2	.	0.2	-23.1*	-2.6	-20.4
COc1ccc(C(=O)C2CCCN(C3Cc4ccccc4C3)C2)c(OC)c1 (configuration not stated)	1.9	4.2	-23.6	-2.2	-3.3
N#CCc1ccc(NC(=O)Nc2cccc3ccccc23)cc1	49.0*	.	.	.	16.3
Cc1ccc(CNS(=O)(=O)c2ccc(F)c(F)c2)n1C	-2.3	2.9	1.5	-2.7	-1.1
Cc1c(C(=O)Nc2ccccc2F)cnn1-c1ccccc1	24.0	0.6	-10.9	10.0	88.4*
CC(C)OC(=O)CSc1nc2c(cc1C#N)CCCCC2	71.4*	-5.2	9.2	10.2	33.8
N=c1ccn(Cc2cccc(F)c2)cc1	.	2.2	22.6	2.0	.
COc1cccc(Nc2nc(-c3ccc(O)cc3)cs2)c1	35.9	.	.	.	90.3*
Cn1c(N)c(C(=O)COC(=O)c2ccc(Cl)c(S(=O)(=O)N3CCCC3)c2)c(=O)n(C)c1=O	4.8	2.5	-25.9*	-0.7	4.6
COCC(=O)N1CC2(C1)[C@H](c1ccc(-c3cccc(C)c3)cc1)[C@@H](CO)N2C(=O)C1CC1	.	-10.1	-1.8	.	.
N#Cc1ccccc1OCC(=O)Nc1ccc(N2CCOCC2)cc1N1CCOCC1	2.4	-0.5	.	-0.6	-12.6
O=C(NCC(c1ccco1)N1CCCC1)c1cccc(NS(=O)(=O)c2ccc(Br)cc2)c1 (configuration not stated)	.	0.4	-0.3	-1.5	6.5
CCn1cc(Br)c(C(=O)Nc2ccc(C(=O)OC(C)C)cc2)n1	24.8	4.0	-21.4*	-0.2	40.0
Cc1ccc(Nc2nc(Cl)nc3ncn(C)c23)c(C)c1	2.9	-2.2	-36.0*	-4.7	3.9
CCN(CC)CC(=O)N1c2ccccc2CCc2ccc(NC(=O)c3cc(OC)c(OC)c(OC)c3)cc21	-3.1	11.6	-3.7	1.6	6.9
CCc1ccc(NC(=O)C(=S)NC2CCCCC2)cc1	29.7	-0.7	7.3	-4.4	119.2*
CON(C)C(=O)/C=C/c1ccc([B-](F)(F)F)cc1	47.0*	-1.6	12.0	6.5	20.6
SMILES	esBAF inh	MLL AF4-AF9 inh	Ecoli rRNA inh	Wnt act	MITF TRPM1 HTS
Cc1cccc(OCC(=O)N(Cc2nnc(-c3ccccc3Cl)o2)C2CC2)c1	-6.1	-3.3	.	-3.4	-7.1
Cc1cccc(N2C(=O)CC(N(O)c3ccccc3)C2=O)c1 (configuration not stated)	60.9*	.	.	13.7	.
Cc1ccc(-n2c(C)c(C)c3c(NCCCO)ncnc32)cc1	59.3*	7.9	2.2	10.3	72.9
O=C(O)CNC(=S)N(Cc1ccccc1)Cc1cccs1	.	-1.9	-10.6	-1.2	-1.4
CC(C)COC(=O)c1ccc(NC(=O)C2C3CCC(C3)C2C(=O)O)cc1 (configuration not stated)	57.9*	.	.	1.2	56.4
C#CCN(C[C@H]1[C@H](OC(=O)NCc2ccco2)[C@H](OC(=O)NCc2ccco2)C[C@@H](C(=O)OC)[C@H]1C(=O)OC)S(=O)(=O)c1ccc(C)cc1	1.2	-2.2	8.8	-2.7	.
Cc1ccnc(Nc2nc(-c3ccc(F)cc3)cs2)c1	35.9	6.1	-36.4*	-0.5	.
Cc1cc(C)c2oc(-c3cccc(N)c3)nc2c1	55.0*	0.1	4.6	14.4	.
O=C(/C=C/[C@H]1O[C@@H](n2cnc3c(NC(=O)c4ccccc4)ncnc32)[C@H](O)[C@@H]1O)NCc1cccc2ccccc12	-4.7	-0.7	-29.1*	-3.4	.
C=CCn1c(SCC(=O)N2CCOCC2)nnc1C(C)NC(=O)c1ccccc1 (configuration not stated)	1.6	-2.2	1.2	1.1	7.0
C[C@@H]1CN([C@@H](C)CO)C(=O)Cc2cc(N(C)C)ccc2O[C@@H]1CN(C)Cc1ccc2c(c1)OCO2	-3.5	6.2	0.7	.	.
O=C1c2ccccc2NC(c2cccc([N+](=O)[O-])c2)N1CCc1ccccc1 (configuration not stated)	45.8*	10.6	-20.5*	6.1	6.3
Cc1ccc(Cl)cc1N1CCN(S(=O)(=O)c2ccc3[nH]c(=O)c(=O)[nH]c3c2)CC1	-2.1	-0.9	-29.3*	-0.5	-17.1
CC(Oc1ccc(Cl)cc1Cl)c1nc(-c2ccccn2)no1 (configuration not stated)	102.8*	.	.	.	130.7*
COc1ccc(CC(=O)c2ccc(O)cc2O)cc1	31.1	-0.4	-23.6	-1.5	47.0
O=C(Cn1ccccc1=S)c1ccc(Cl)c(Cl)c1	.	1.1	-34.0*	20.3	.
COc1ccc(-c2nnc(N(C)C(=O)c3cccnc3)s2)cc1	36.5	.	.	41.0*	35.8
Brc1ccc(-c2csc(-c3c[nH]c4ccccc34)n2)cc1	67.1*	.	.	-2.5	19.6
S=c1[nH]nc(CCSCc2ccccc2)n1-c1ccccc1	-5.8	-11.3	-15.2	-1.8	-5.2
Cc1nn(-c2ccccc2)c(Cl)c1C1C(C#N)=C(N)OC2=C1C(=O)CC(C)(C)C2 (configuration not stated)	-3.8	.	.	-2.4	-20.9
COc1ccc(NC(=O)/C=C/c2ccccc2[N+](=O)[O-])c(OC)c1	.	3.4	-22.8*	1.0	5.5
C[C@@H]1CN([C@@H](C)CO)C(=O)Cc2cc(NC(=O)CCCCCC(=O)Nc3ccccc3N)ccc2O[C@@H]1CN(C)Cc1ccc(C(F)(F)F)cc1	-7.5	-1.4	-0.7	.	.
COc1cccc(/C=C/c2ccccn2)c1O	.	4.1	-2.5	41.5*	67.1
NS(=O)(=O)c1ccc(NC(=O)CCCC(=O)O)cc1	.	-2.6	7.4	-2.9	-17.9
CSc1ccccc1OCc1cc(C(=O)NCCc2ccco2)no1	65.0*	-1.3	-4.5	6.5	52.7
CN1CCC(=O)N([C@H](CN=[N+]=[N-])Cc2ccccc2)CC1	3.6	42.9*	2.1	-1.1	6.3
O=C1SC(SC(=Nc2ccccc2)Nc2ccccc2)C(=O)N1c1ccccc1 (configuration not stated)	.	0.7	-6.5	48.5*	35.7
COc1ccc(N/C=C\C(=O)c2ccc3c(c2)OCO3)cc1	.	.	.	74.5*	52.8
O=C1c2ccccc2-c2nc3ccccc3cc21	10.9	2.5	-15.4	58.8*	57.1

High-throughput results as filed in PubChem BioAssay.
